Structures are written as SMILES. About 83,000 compounds went through this panel and 20% of them were active in at least one assay; those are over-represented in the sample as a whole.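 For each line, cells grew in 96-well plates with the test compound present at a single concentration for 48 hours.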 Values without a mark were called inactive. Active and inactive are the calls of the source. How the source made its calls: active means growth percent below 10; inactive means the rest.

Here are results for seven molecules from PubChem BioAssay (NCI).

Test systems include SNB-75 CNS; SNB-19 CNS; U251 CNS; PC-3 prostate; SK-MEL-5 melanoma; UACC-62 melanoma; LOX IMVI melanoma; SK-MEL-28 melanoma; SK-MEL-2 melanoma; SN12C renal; UO-31 renal; TK-10 renal; ACHN renal; CAKI-1 renal; A498 renal; CCRF-CEM leukemia; MOLT-4 leukemia; SR leukemia; EKVX NSCLC.
Common to all, as to test: NCI-60 one-dose screen, 48 h (100 = growth as untreated, 0 = no growth, -100 = all killed)
Holding throughout (conditions): 10 µM

`C#Cc1ccc(-n2c(/C=C/c3ccc4ccccc4c3)nc3ncccc3c2=O)cc1`: the growth was 47.3% with SNB-75 CNS; 75.3% in the assay with SNB-19 CNS; 43.2% with U251 CNS; 13.7% in the assay with PC-3 prostate; -90.3% (active) with SK-MEL-5 melanoma; 26.7% in the assay with UACC-62 melanoma. The growth was -39% (active) in the assay on LOX IMVI melanoma; 58.8% in the assay on SK-MEL-28 melanoma; -33.2% (active) in the assay with SK-MEL-2 melanoma; 28.9% with SN12C renal; 13.7% in the assay on UO-31 renal; 21.4% with TK-10 renal. Besides, the growth with ACHN renal is 23.1%; in the assay with CAKI-1 renal, 13%; with A498 renal it was -2.88% (active); with CCRF-CEM leukemia it was 2.66% (active); in the assay with MOLT-4 leukemia, 4.88% (active); in the assay on SR leukemia, 4.43% (active).

As to `CN(C)N=Nc1nn(C(=O)Nc2ccc(Cc3ccccc3)cc2)c2ccccc12`, the growth was 101% in the assay with SNB-75 CNS; 64% with SNB-19 CNS; 67.9% in the assay on U251 CNS; 29.5% in the assay with PC-3 prostate; -37.5% (active) with SK-MEL-5 melanoma; -8.25% (active) with UACC-62 melanoma. In addition, the growth in the assay with LOX IMVI melanoma was 1.48% (active); with SK-MEL-28 melanoma, 43.2%; with SK-MEL-2 melanoma it was 58.4%; in the assay with SN12C renal, 58.9%; in the assay with UO-31 renal, 41.9%; in the assay with CAKI-1 renal, 15.5%. The growth in the assay with A498 renal was 82.4%; in the assay on CCRF-CEM leukemia it was 64.8%; in the assay with MOLT-4 leukemia, 64.1%; with SR leukemia it was 59.8%.

In the case of `C=C1c2c(C)nn(-c3ccc(OC)cc3)c2N(C)C23C[C@@H]1C1(C)c4c(C)nn(-c5ccc(OC)cc5)c4N(C)C(C)(C[C@H]12)C3` (stereo partly specified), the growth with SNB-75 CNS was 59.6%; in the assay with SNB-19 CNS, 46.8%; in the assay on U251 CNS, 32.1%; in the assay with PC-3 prostate, -4.74% (active); in the assay with SK-MEL-5 melanoma, 16.1%; in the assay with UACC-62 melanoma it was 26.9%. Moreover, the growth was 18.4% with LOX IMVI melanoma; 56.8% in the assay on SK-MEL-28 melanoma; 37.2% with SK-MEL-2 melanoma; 23.8% in the assay with SN12C renal; 16.2% in the assay with UO-31 renal; 33.8% in the assay on ACHN renal. In addition, the growth in the assay with CAKI-1 renal was 2.18% (active); with A498 renal it was 40.2%; in the assay with CCRF-CEM leukemia it was 21.7%; in the assay with MOLT-4 leukemia, 14.9%; with SR leukemia it was 3.27% (active).

In the case of `COc1ccc(Cn2c(C(N)=O)cc3c2-c2nc(N)ncc2CCC3)cc1`, the growth in the assay with SNB-75 CNS was 97.2%; in the assay on SNB-19 CNS it was 102%; in the assay on U251 CNS, 99.3%; in the assay on PC-3 prostate, 99.3%; in the assay on SK-MEL-5 melanoma, 98.7%; with UACC-62 melanoma, 95.4%. Also, the growth in the assay with LOX IMVI melanoma was 107%; in the assay on SK-MEL-28 melanoma, 99.2%; in the assay on SK-MEL-2 melanoma it was 105%; in the assay with SN12C renal, 106%; with UO-31 renal it was 82.6%; with TK-10 renal, 108%. Further, the growth in the assay on ACHN renal was 97.1%; in the assay on CAKI-1 renal, 105%; in the assay with A498 renal, 76.2%; in the assay with CCRF-CEM leukemia, 95.8%; with MOLT-4 leukemia, 108%; in the assay on SR leukemia, 108%.

For the molecule `Clc1nc(Cl)c2c(ncn2C/C=C\Cn2cnc3c(Cl)nc(Cl)nc32)n1`, the growth in the assay on SNB-75 CNS is -28.9% (active); with SNB-19 CNS it was -15.6% (active); in the assay on U251 CNS, -93.6% (active); with PC-3 prostate, -96.2% (active); in the assay with SK-MEL-5 melanoma it was -91% (active); in the assay on UACC-62 melanoma, -79% (active). In addition, the growth in the assay on LOX IMVI melanoma is -94.2% (active); in the assay with SK-MEL-28 melanoma, -50.3% (active); with SK-MEL-2 melanoma, 5.02% (active); in the assay on EKVX NSCLC, -79.8% (active); in the assay with SN12C renal, -5.17% (active); in the assay with TK-10 renal, -97.2% (active). Moreover, the growth in the assay with ACHN renal is -100% (active); in the assay with CAKI-1 renal it was -100% (active); with CCRF-CEM leukemia it was -81% (active); in the assay on MOLT-4 leukemia, -59.4% (active); in the assay with SR leukemia, -66.3% (active).

Turning to `ClCCOCCn1cnc2c(Cl)nc(Cl)nc21`, the growth with SNB-75 CNS was 57.1%; with SNB-19 CNS, 88.2%; with U251 CNS, 67.3%; in the assay with PC-3 prostate, 35.2%; in the assay on SK-MEL-5 melanoma, 52.3%; with UACC-62 melanoma, 45.1%. For the same molecule, the growth with LOX IMVI melanoma was -13.9% (active); with SK-MEL-28 melanoma, 72.8%; in the assay on SK-MEL-2 melanoma, 67.6%; in the assay on EKVX NSCLC, 92.4%; in the assay on SN12C renal it was 63.3%; with UO-31 renal it was 88%. Further, the growth was 92.7% in the assay on TK-10 renal; 81.3% in the assay on ACHN renal; -4.35% (active) with CAKI-1 renal; 93.1% with A498 renal; 79.8% in the assay with MOLT-4 leukemia; 41.5% in the assay with SR leukemia.

As to `CN(C)CCS(=O)(=O)CCN(C)C`, the growth with SNB-75 CNS was 110%; in the assay with SNB-19 CNS, 103%; in the assay with U251 CNS it was 104%; in the assay with PC-3 prostate, 102%; in the assay on SK-MEL-5 melanoma it was 98.7%; with UACC-62 melanoma it was 97.8%. Moreover, the growth in the assay with LOX IMVI melanoma was 105%; in the assay with SK-MEL-28 melanoma, 108%; in the assay with SK-MEL-2 melanoma, 106%; with SN12C renal it was 97.2%; in the assay on UO-31 renal, 113%; in the assay on TK-10 renal it was 103%. In addition, the growth is 107% with ACHN renal; 112% in the assay on CAKI-1 renal; 96% in the assay with A498 renal; 102% in the assay with CCRF-CEM leukemia; 104% in the assay on MOLT-4 leukemia.
